From PubChem BioAssay (Tox21) come the findings set out here.

Inconclusive results are not listed. A call without a number means that no potency is given here. Calls of active or inactive are those of the source. Unless noted, the call rests on the fitted dose curve; in most records, active means well fitted cell-killing curve with a large enough effect in the repeat runs; inconclusive means weak or mixed curves, or effect the other way; inactive means flat fitted curve, though single readings scatter.

One experiment is described as follows: qHTS assay to identify small molecule agonists of the TGF-beta/Smad signaling pathway - cell viability counter screen (AID 1346829). Further: top concentration of the series differs between compounds; nearly all actives have a fitted effect of over 45% in size. Particulars: SBE-bla HEK293T viability, CellTiter-Glo luminescence, 5 h; series mostly up to 76.8 µM; activity change, negative = cytotoxicity: at the top concentration. In outline:
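SBE-bla HEK 293T cells plated overnight, compound exposure 5 hr at 37 C. Viability read in the same wells by CellTiter-Glo luminescence after 30 min at room temperature, following the beta-lactamase read.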
(Quantitative high-throughput screening tests each substance at several concentrations.)
Consider `c1ccc2c(c1)Oc1ccccc1S2`, for which the Potency entry was “inactive”.

Regarding `C#C[C@]1(O)CC[C@H]2[C@@H]3CCc4cc(OC)ccc4[C@H]3CC[C@@]21C`, the “activity change, negative = cytotoxicity” value was 0.0862% [at 35.3 µM] (inactive).

Consider `Cc1cc2nc3c(=O)[nH]c(=O)nc-3n(C[C@H](O)[C@H](O)[C@H](O)CO)c2cc1C`, for which the Potency result is “inactive”.

With `COC(=O)c1ccccc1`, the Potency result was “inactive”.

In the case of `CC(C)OC=O`, the Potency result was “inactive”.

For `Cc1ccc(C(=O)c2cc(O)c(O)c([N+](=O)[O-])c2)cc1`, the Potency result was “inactive”.

With `O=C1c2cccc(O)c2C(=O)c2c(O)cccc21`, the Potency result was “inactive”.

Take `C[Si](C)(C)O[Si](C)(C)C`: the Potency entry is “inactive”.

Turning to `O=C=Nc1ccc(Cc2ccc(N=C=O)cc2)cc1`, the Potency result is “inactive”.

Regarding `CN(C)C(=N)N=C(N)N`, the Potency entry is “inactive”.

As for `NNc1ccc(C(=O)O)cc1`, the Potency entry is “inactive”.

As for `CCCCCCCCCC(=O)OC`, the Potency entry is “inactive”.

Regarding `c1ccncc1`, the Potency entry is “inactive”.

As for `Cc1c(OCC(F)(F)F)ccnc1CS(=O)c1nc2ccccc2[nH]1` (stereo unspecified), the Potency entry is “inactive”.

In the case of `O=C(/C=C/C=C/c1ccc2c(c1)OCO2)N1CCCCC1`, the Potency result was “inactive”.

Consider `COC(=O)Nc1nc2ccc(S(=O)c3ccccc3)cc2[nH]1` (stereo unspecified), for which the Potency result is “inactive”.

On to `S=C(NC1CCCCC1)NC1CCCCC1`, for which the Potency result is “inactive”.

On to `O=C(COc1ccc(Cl)cc1)N1CCN(Cc2ccc3c(c2)OCO3)CC1`, for which the Potency result is “inactive”.

In the case of `c1ccc(Nc2ccccc2)cc1`, the Potency result is “inactive”.

For the molecule `CCC(C)(O)CCCC(C)C` (stereo unspecified), the Potency result was “inactive”.

`Cn1cnc([N+](=O)[O-])c1Sc1ncnc2nc[nH]c12`: the “activity change, negative = cytotoxicity” value was -20.9% [at 35.3 µM] (inactive).

With `CCOC(=O)C(C#N)=C(c1ccccc1)c1ccccc1`, the Potency entry was “inactive”.

On to `O=C(c1ccccc1)c1ccc(O)cc1O`, for which the Potency result is “inactive”.

As to `CN(C)c1nc(N(C)C)nc(N(C)C)n1`, the Potency result is “inactive”.

`CC(C)=CCC/C(C)=C\CO`: the Potency entry was “inactive”.

Consider `C/C=C/C(=O)O`, for which the Potency result is “inactive”.

As to `CC(=O)CC/C=C(\C)CCC=C(C)C`, the Potency entry is “inactive”.

As for `Nc1ccc(Cl)cc1Cl`, the Potency result was “inactive”.

`Brc1cc(Oc2cc(Br)c(Br)c(Br)c2Br)c(Br)c(Br)c1Br`: the Potency result was “inactive”.

Turning to `OC1CCCCCCCCCCC1`, the Potency entry is “inactive”.

Take `CCCCOCCOCCO`: the Potency entry was “inactive”.

Take `COc1ccccc1/C=C/C=O`: the “activity change, negative = cytotoxicity” value was 6.93% (inactive).

Regarding `C[C@]12CC[C@H]3[C@@H](CCC4=CC(=O)CC[C@@]43C)[C@@H]1CC[C@@H]2C(=O)CO`, the Potency result was “inactive”.

For the molecule `CC(=O)O[C@]1(C(C)=O)CC[C@H]2[C@@H]3C=C(Cl)C4=CC(=O)[C@@H]5C[C@@H]5[C@]4(C)[C@H]3CC[C@@]21C`, the Potency entry was “inactive”.

On to `CCCCOCCOCCOCCO`, for which the Potency entry was “inactive”.

For `CC1=CC2C3CC(C=C3C)C2C1` (stereo unspecified), the Potency entry was “inactive”.

For the molecule `CC(C)(C)NC(=O)[C@H]1CC[C@H]2[C@@H]3CC[C@H]4NC(=O)C=C[C@]4(C)[C@H]3CC[C@]12C`, the Potency result was “inactive”.

On to `CC(C)Oc1ccc2c(=O)c(-c3ccccc3)coc2c1`, for which the Potency entry was “inactive”.

As for `O=C1OC2(c3cc(Br)c(O)c(Br)c3Oc3c2cc(Br)c(O)c3Br)c2c(Cl)c(Cl)c(Cl)c(Cl)c21`, the Potency entry was “inactive”.

A further experiment can be described thus: qHTS assay to identify small molecule agonists of the TGF-beta/Smad signaling pathway (AID 1346859; active means well fitted activation curve with a large enough effect in the signal ratio in the repeat runs, not every such curve was filed as active; the % refers to the signal ratio). As to conditions: SBE-bla HEK293T, TGF-beta/Smad beta-lactamase reporter, 5 h; series mostly up to 76.8 µM; activation: at the top concentration. In outline:
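After overnight seeding, SBE-bla HEK 293T cells are dosed with compounds in DMSO and kept 5 hr at 37 C, 5% CO2. LiveBLAzer-type FRET substrate is then applied for 2 hr at room temperature.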
With `c1ccc2c(c1)Oc1ccccc1S2`, the molecule was called inactive.

With `C#C[C@]1(O)CC[C@H]2[C@@H]3CCc4cc(OC)ccc4[C@H]3CC[C@@]21C`, the result was inactive.

With `Cc1cc2nc3c(=O)[nH]c(=O)nc-3n(C[C@H](O)[C@H](O)[C@H](O)CO)c2cc1C`, the activation was -2.99% [at 15.8 µM] (inactive).

Regarding `COC(=O)c1ccccc1`, the outcome was inactive.

For `CC(C)OC=O`, the call was inactive.

`O=C1c2cccc(O)c2C(=O)c2c(O)cccc21`: the “activation” value was -8.16% [at 35.3 µM] (inactive).

Turning to `C[Si](C)(C)O[Si](C)(C)C`, the molecule was called inactive.

Turning to `O=C=Nc1ccc(Cc2ccc(N=C=O)cc2)cc1`, the molecule was called inactive.

On to `CN(C)C(=N)N=C(N)N`, for which the molecule was classed as inactive.

Turning to `NNc1ccc(C(=O)O)cc1`, the call was inactive.

Take `CCCCCCCCCC(=O)OC`: the outcome was inactive.

For `c1ccncc1`, the molecule was called inactive.

In the case of `Cc1c(OCC(F)(F)F)ccnc1CS(=O)c1nc2ccccc2[nH]1` (stereo unspecified), the outcome was inactive.

Take `O=C(/C=C/C=C/c1ccc2c(c1)OCO2)N1CCCCC1`: the outcome was inactive.

Take `COC(=O)Nc1nc2ccc(S(=O)c3ccccc3)cc2[nH]1` (stereo unspecified): the result was inactive.

As for `S=C(NC1CCCCC1)NC1CCCCC1`, the outcome was inactive.

Consider `O=C(COc1ccc(Cl)cc1)N1CCN(Cc2ccc3c(c2)OCO3)CC1`, for which the molecule was called inactive.

Take `c1ccc(Nc2ccccc2)cc1`: the “activation” value was 0.245% (inactive).

Take `CCC(C)(O)CCCC(C)C` (stereo unspecified): the molecule was classed as inactive.

On to `Cn1cnc([N+](=O)[O-])c1Sc1ncnc2nc[nH]c12`, for which the result was inactive.

As for `CCOC(=O)C(C#N)=C(c1ccccc1)c1ccccc1`, the result was inactive.

On to `O=C(c1ccccc1)c1ccc(O)cc1O`, for which the call was inactive.

As for `CN(C)c1nc(N(C)C)nc(N(C)C)n1`, the result was inactive.

As for `CC(C)=CCC/C(C)=C\CO`, the outcome was inactive.

Take `C/C=C/C(=O)O`: the outcome was inactive.

Take `CC(=O)CC/C=C(\C)CCC=C(C)C`: the outcome was inactive.

On to `Nc1ccc(Cl)cc1Cl`, for which the molecule was classed as inactive.

As to `Brc1cc(Oc2cc(Br)c(Br)c(Br)c2Br)c(Br)c(Br)c1Br`, the “activation” value is 8.1% [at 35.3 µM] (inactive).

Take `OC1CCCCCCCCCCC1`: the molecule was classed as inactive.

Take `CCCCOCCOCCO`: the molecule was called inactive.

Take `COc1ccccc1/C=C/C=O`: the molecule was classed as inactive.

Turning to `C[C@]12CC[C@H]3[C@@H](CCC4=CC(=O)CC[C@@]43C)[C@@H]1CC[C@@H]2C(=O)CO`, the “activation” value is -5.59% [at 35.3 µM] (inactive).

`CCCCOCCOCCOCCO`: the molecule was classed as inactive.

As for `CC1=CC2C3CC(C=C3C)C2C1` (stereo unspecified), the molecule was classed as inactive.

On to `CC(C)(C)NC(=O)[C@H]1CC[C@H]2[C@@H]3CC[C@H]4NC(=O)C=C[C@]4(C)[C@H]3CC[C@]12C`, for which the “activation” value is -2.33% [at 35.3 µM] (inactive).

Regarding `CC(C)Oc1ccc2c(=O)c(-c3ccccc3)coc2c1`, the call was inactive.

With `O=C1OC2(c3cc(Br)c(O)c(Br)c3Oc3c2cc(Br)c(O)c3Br)c2c(Cl)c(Cl)c(Cl)c(Cl)c21`, the “activation” value is -7.61% [at 35.3 µM] (inactive).
